Measured values taken from the supplement of paper PMC4466140.

B1: unnamed (peptide)
chain: KNPRRQLQIPRQQPS
B2: unnamed (peptide)
chain: IHTRRPSSTSQYLIR

target: CaNbp2; test: SPOT peptide array binding signal intensity (averaged, normalized) (arbitrary units (background-subtracted, floor 0; scale differs between SH3 domains)); higher = stronger binding of the SH3 domain to the peptide
Method in brief: (§1)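 GST-fused SH3 domains, from four yeast species, were produced in E. coli BL21(DE3) and captured on glutathione Sepharose. Membranes of cellulose carrying synthetic 15-mer peptides, in which cysteines had been replaced by serines, were exposed to each domain at 10 μg/ml overnight at 4°C in TBS-based blocking buffer. After anti-GST antibody, an HRP anti-mouse secondary and luminol, spots were imaged and quantified using Genespotter. Binding signal is normalized and background-subtracted spot intensity, averaged over replicates, in arbitrary units that differ between domains.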

Binder	SPOT peptide array binding signal intensity
B1	333
B2	94.5

target: CaRvs167; test: as above
Method in brief: as §1

Binder	SPOT peptide array binding signal intensity
B1	12
B2	19.7

target: CaRvs167-3; test: as above
Method in brief: as §1

Binder	SPOT peptide array binding signal intensity
B1	11.8
B2	69.5

target: CaSho1; test: as above
Method in brief: as §1

Binder	SPOT peptide array binding signal intensity
B1	47.5
B2	369

target: CaSla1-D1-D2; test: as above
Method in brief: as §1

Binder	SPOT peptide array binding signal intensity
B1	148
B2	126

target: CaSla1-D3; test: as above
Method in brief: as §1

Binder	SPOT peptide array binding signal intensity
B1	1.25
B2	15.8

target: ScAbp1; test: as above
Method in brief: as §1

Binder	SPOT peptide array binding signal intensity
B1	146
B2	97.5

target: ScBbc1; test: as above
Method in brief: as §1

Binder	SPOT peptide array binding signal intensity
B1	7.25
B2	144

target: ScBem1-D1; test: as above
Method in brief: as §1

Binder	SPOT peptide array binding signal intensity
B1	29
B2	40.5

target: ScBzz1-D1; test: as above
Method in brief: as §1

Binder	SPOT peptide array binding signal intensity
B1	47.5
B2	50

target: ScBzz1-D2; test: as above
Method in brief: as §1

Binder	SPOT peptide array binding signal intensity
B1	8
B2	50.5

target: ScCyk3; test: as above
Method in brief: as §1

Binder	SPOT peptide array binding signal intensity
B1	15
B2	35

target: ScFus1; test: as above
Method in brief: as §1

Binder	SPOT peptide array binding signal intensity
B1	98
B2	593

target: ScHof1; test: as above
Method in brief: as §1

Binder	SPOT peptide array binding signal intensity
B1	0.75
B2	1

target: ScHse1; test: as above
Method in brief: as §1

Binder	SPOT peptide array binding signal intensity
B1	527
B2	465

target: ScLsb1; test: as above
Method in brief: as §1

Binder	SPOT peptide array binding signal intensity
B1	162
B2	3

target: ScLsb2; test: as above
Method in brief: as §1

Binder	SPOT peptide array binding signal intensity
B1	2
B2	162

target: ScLsb3; test: as above
Method in brief: as §1

Binder	SPOT peptide array binding signal intensity
B1	132
B2	158

target: ScLsb4; test: as above
Method in brief: as §1

Binder	SPOT peptide array binding signal intensity
B1	12
B2	6.5

target: ScMyo3; test: as above
Method in brief: as §1

Binder	SPOT peptide array binding signal intensity
B1	2
B2	82

target: ScMyo5; test: as above
Method in brief: as §1

Binder	SPOT peptide array binding signal intensity
B1	1
B2	243

target: ScNbp2; test: as above
Method in brief: as §1

Binder	SPOT peptide array binding signal intensity
B1	173
B2	267

target: ScPex13; test: as above
Method in brief: as §1

Binder	SPOT peptide array binding signal intensity
B1	≤ 0
B2	10.8

target: ScRvs167; test: as above
Method in brief: as §1

Binder	SPOT peptide array binding signal intensity
B1	13.5
B2	19.8

target: ScSho1; test: as above
Method in brief: as §1

Binder	SPOT peptide array binding signal intensity
B1	95
B2	585

target: ScSla1-D1-D2; test: as above
Method in brief: as §1

Binder	SPOT peptide array binding signal intensity
B1	442
B2	172

target: ScSla1-D3; test: as above
Method in brief: as §1

Binder	SPOT peptide array binding signal intensity
B1	21
B2	14.5

target: SpAbp1-D1; test: as above
Method in brief: as §1

Binder	SPOT peptide array binding signal intensity
B1	306
B2	826

target: SpBbc1; test: as above
Method in brief: as §1

Binder	SPOT peptide array binding signal intensity
B1	1
B2	60

target: SpBzz1-D1; test: as above
Method in brief: as §1

Binder	SPOT peptide array binding signal intensity
B1	240
B2	632

target: SpBzz1-D2; test: as above
Method in brief: as §1

Binder	SPOT peptide array binding signal intensity
B1	0.5
B2	6.5

target: SpCyk3; test: as above
Method in brief: as §1

Binder	SPOT peptide array binding signal intensity
B1	1
B2	10

target: SpHof1; test: as above
Method in brief: as §1

Binder	SPOT peptide array binding signal intensity
B1	126
B2	51

target: SpHof1-2; test: as above
Method in brief: as §1

Binder	SPOT peptide array binding signal intensity
B1	11.5
B2	10.5

target: SpHof1-3; test: as above
Method in brief: as §1

Binder	SPOT peptide array binding signal intensity
B1	266
B2	669

target: SpHse1; test: as above
Method in brief: as §1

Binder	SPOT peptide array binding signal intensity
B1	260
B2	352

target: SpLsb1; test: as above
Method in brief: as §1

Binder	SPOT peptide array binding signal intensity
B1	54.2
B2	292

target: SpLsb4; test: as above
Method in brief: as §1

Binder	SPOT peptide array binding signal intensity
B1	129
B2	138

target: SpMyo1; test: as above
Method in brief: as §1

Binder	SPOT peptide array binding signal intensity
B1	2
B2	138

target: SpNbp2; test: as above
Method in brief: as §1

Binder	SPOT peptide array binding signal intensity
B1	53
B2	96.5

target: SpPex13; test: as above
Method in brief: as §1

Binder	SPOT peptide array binding signal intensity
B1	5
B2	10

target: SpRvs167; test: as above
Method in brief: as §1

Binder	SPOT peptide array binding signal intensity
B1	16.7
B2	31.3

target: SpSla1-D1-D2; test: as above
Method in brief: as §1

Binder	SPOT peptide array binding signal intensity
B1	3.5
B2	2

target: SpSla1-D3; test: as above
Method in brief: as §1

Binder	SPOT peptide array binding signal intensity
B1	2
B2	6

target: AgAbp1; test: as above
Method in brief: as §1

Binder	SPOT peptide array binding signal intensity
B2	235

target: AgBbc1; test: as above
Method in brief: as §1

Binder	SPOT peptide array binding signal intensity
B2	354

target: AgBem1-D1; test: as above
Method in brief: as §1

Binder	SPOT peptide array binding signal intensity
B2	254

target: AgBzz1-D1; test: as above
Method in brief: as §1

Binder	SPOT peptide array binding signal intensity
B2	73.5

target: AgBzz1-D2; test: as above
Method in brief: as §1

Binder	SPOT peptide array binding signal intensity
B2	58.5

target: AgCyk3; test: as above
Method in brief: as §1

Binder	SPOT peptide array binding signal intensity
B2	4

target: AgFus1; test: as above
Method in brief: as §1

Binder	SPOT peptide array binding signal intensity
B2	406

target: AgHof1; test: as above
Method in brief: as §1

Binder	SPOT peptide array binding signal intensity
B2	44.2

target: AgHse1; test: as above
Method in brief: as §1

Binder	SPOT peptide array binding signal intensity
B2	202

target: AgLsb1; test: as above
Method in brief: as §1

Binder	SPOT peptide array binding signal intensity
B2	242

target: AgLsb4; test: as above
Method in brief: as §1

Binder	SPOT peptide array binding signal intensity
B2	32

target: AgMyo5; test: as above
Method in brief: as §1

Binder	SPOT peptide array binding signal intensity
B2	194

target: AgNbp2; test: as above
Method in brief: as §1

Binder	SPOT peptide array binding signal intensity
B2	106

target: AgRvs167; test: as above
Method in brief: as §1

Binder	SPOT peptide array binding signal intensity
B2	1.33

target: AgSho1; test: as above
Method in brief: as §1

Binder	SPOT peptide array binding signal intensity
B2	22.5

target: AgSla1-D1-D2; test: as above
Method in brief: as §1

Binder	SPOT peptide array binding signal intensity
B2	44

target: AgSla1-D3; test: as above
Method in brief: as §1

Binder	SPOT peptide array binding signal intensity
B2	11.8

target: CaAbp1-D1; test: as above
Method in brief: as §1

Binder	SPOT peptide array binding signal intensity
B2	732

target: CaAbp1-D2; test: as above
Method in brief: as §1

Binder	SPOT peptide array binding signal intensity
B2	571

target: CaBbc1; test: as above
Method in brief: as §1

Binder	SPOT peptide array binding signal intensity
B2	415

target: CaBem1-D1; test: as above
Method in brief: as §1

Binder	SPOT peptide array binding signal intensity
B2	43

target: CaBzz1-D1; test: as above
Method in brief: as §1

Binder	SPOT peptide array binding signal intensity
B2	249

target: CaBzz1-D2; test: as above
Method in brief: as §1

Binder	SPOT peptide array binding signal intensity
B2	267

target: CaCyk3; test: as above
Method in brief: as §1

Binder	SPOT peptide array binding signal intensity
B2	17

target: CaFus1; test: as above
Method in brief: as §1

Binder	SPOT peptide array binding signal intensity
B2	699

target: CaHof1; test: as above
Method in brief: as §1

Binder	SPOT peptide array binding signal intensity
B2	0.5

target: CaHse1; test: as above
Method in brief: as §1

Binder	SPOT peptide array binding signal intensity
B2	110

target: CaLsb1; test: as above
Method in brief: as §1

Binder	SPOT peptide array binding signal intensity
B2	22

target: CaLsb4; test: as above
Method in brief: as §1

Binder	SPOT peptide array binding signal intensity
B2	150

target: CaMyo5; test: as above
Method in brief: as §1

Binder	SPOT peptide array binding signal intensity
B2	208
